The source of these data is the supplement of paper PMC6555819.

Test in all cases: PBM binding z-score (relative to random genomic background probes); higher = stronger binding; sequences stand for … in GC…GCGATTGACAGCGTAGAATGAAGG
Assay [1] relates to FXR:RXRa (NR concentration 270 nM, RXRa partner concentration 90 nM). The method in brief:
(§1)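 Random background probes are the reference for binding z-scores. These scores derive from regression-normalized fluorescence on custom Agilent 4×180K protein-binding microarrays incubated 1 h with ligand-free nuclear receptor dimers. Binding was detected with antibodies against each partner (one per run).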

For assay [2], the system named is LXRa:RXRa (NR concentration 270 nM, RXRa partner concentration 90 nM). The method in brief: as §1
Assay [3] deals with LXRa homodimer (NR concentration 270 nM). The method in brief:
as §1

The test system of assay [4] is LXRb:RXRa (NR concentration 270 nM, RXRa partner concentration 90 nM). Put shortly: as §1
The test system of assay [5] is LXRb homodimer (NR concentration 270 nM). The method in brief:
as §1

Assay [6] relates to PPARa:RXRa (NR concentration 270 nM, RXRa partner concentration 90 nM). Put shortly:
as §1

The subject of assay [7] is PPARg:RXRa (NR concentration 180 nM, RXRa partner concentration 90 nM). Put shortly:
as §1

The test system of assay [8] is PPARg:RXRa 270nM:90nM, anti-RXR (NR concentration 270 nM, RXRa partner concentration 90 nM). The method in brief:
as §1

The test system of assay [9] is PPARg:RXRa 30nM:10nM, anti-RXR (NR concentration 30 nM, RXRa partner concentration 10 nM). Put shortly: as §1
For assay [10], the system named is PPARg:RXRa 90nM:30nM, anti-RXR (NR concentration 90 nM, RXRa partner concentration 30 nM). Put shortly: as §1
Assay [11] has as its system PPARg:RXRa DBDmut IVT, anti-RXR (DBD mutation: RXRa K156A/R161A, NR concentration 270 nM, RXRa partner concentration 90 nM). Put shortly:
as §1

In assay [12] the test system is PPARg:RXRa IVT, anti-PPARg (NR concentration 270 nM, RXRa partner concentration 90 nM). Put shortly:
as §1

In assay [13] the test system is PPARg DBDmut:RXRa IVT, anti-PPARg (DBD mutation: PPARg1 K132A/R137A, NR concentration 270 nM, RXRa partner concentration 90 nM). Put shortly:
as §1

In assay [14] the test system is PPARg DBDmut IVT, anti-PPARg (DBD mutation: PPARg1 K132A/R137A, NR concentration 270 nM). The method in brief:
as §1

For assay [15], the system named is PPARg homodimer (NR concentration 180 nM). The method in brief: as §1
For assay [16], the system named is PXR:RXRa (NR concentration 270 nM, RXRa partner concentration 90 nM). The method in brief:
as §1

Assay [17] relates to PXR homodimer (NR concentration 270 nM). Put shortly:
as §1

In assay [18] the test system is RARa:RXR (NR concentration 270 nM, RXRa partner concentration 90 nM). The method in brief: as §1
The subject of assay [19] is RARa homodimer (NR concentration 270 nM). The method in brief:
as §1

For assay [20], the system named is RARb:RXRa (NR concentration 270 nM, RXRa partner concentration 90 nM). The method in brief:
as §1

As to AGAAGGAGGTTAAGATCAGGGAAACAGAATACAT, the PBM binding z-score in assay [1] came out at 1.65; in assay [2], 1.79; in assay [3] it was 0.422; in [4], 2.19; in [5] it was 1.11; in [6] it was 2.82. The PBM binding z-score in assay [7] amounted to 1.84; in [8], 1.67; in assay [9], 0.855; in assay [10] it was 1.19; in assay [11] it was 1.24; in assay [12], 1.78. The PBM binding z-score is 1.73 in assay [13]; 0.272 in [14]; 2.06 in assay [15]; 1.5 in assay [16]; 1.36 in assay [17]; 1.51 in [18]. Also, the PBM binding z-score stood at 1.44 in assay [19] and 1.85 in assay [20].
Consider AGAACGAGGGCAAAGAGTTGATAGCACGGGTGGC, for which the PBM binding z-score in assay [1] is 0.422; in [2], 0.331; in assay [3], -0.368; in [4], -0.152; in assay [5], -0.712; in assay [6], 1.78. Also, the PBM binding z-score in assay [7] amounted to 1.8; in assay [8] it was 2.07; in [9], 0.549; in assay [10] it was 1.55; in assay [11], 3.36; in assay [12] it was 2.41. In addition, the PBM binding z-score is 0.499 in assay [13]; -0.21 in assay [14]; 0.413 in assay [15]; 1.77 in assay [16]; 4.76 in [17]; 0.09 in [18]. For the same sequence, the PBM binding z-score is -0.299 in assay [19] and 2.11 in assay [20].
CGAACTAGGTCAGTACAGGACAGTGAAGGATGAT: the PBM binding z-score in assay [1] is 1.58; in [2], 1.83; in [3] it was -0.0342; in [4], 0.493; in [5], -0.478; in assay [6] it was 3. Besides, the PBM binding z-score in assay [7] is 4.93; in assay [8] it was 4.25; in assay [9], 1.71; in assay [10], 3.39; in assay [11], 7.48; in assay [12], 7.01. Also, the PBM binding z-score in [13] is 0.814; in [14], 0.573; in assay [15], 1.07; in assay [16], 0.911; in assay [17], -0.456; in assay [18] it was 0.671. Further, the results for the PBM binding z-score in assay [19] and in [20] were 0.153 and 3.04, respectively.
On to CGTCCAAGGTCAGAGAGGTCAGTGAGTGCCGAGT, for which the PBM binding z-score in assay [1] was found to be 6.29; in assay [2], 5.06; in assay [3], 3.37; in assay [4], 4.79; in assay [5] it was 0.412; in [6], 5.19. In addition, the PBM binding z-score in [7] was 3.71; in assay [8], 4.4; in [9], 0.893; in assay [10] it was 2.59; in assay [11], 2.89; in assay [12], 3.66. The PBM binding z-score in [13] is -0.0729; in assay [14] it was -0.219; in [15], 3.93; in assay [16], 6.23; in assay [17], 12.6; in assay [18] it was 5.43. The PBM binding z-score in assay [19] turned out to be 2.9; in assay [20] it was 5.37.
On to ATCTCTAGGTAACAAGTTCTGTGAAAGAGAGGAC, for which the PBM binding z-score is 0.351 in assay [1]; 0.0214 in [2]; 0.142 in assay [3]; 0.0812 in assay [4]; 0.681 in assay [5]; 0.641 in assay [6]. Further, the PBM binding z-score in [7] was found to be 1.01; in assay [8] it was 1.5; in [9] it was 0.751; in assay [10] it was 1.08; in assay [11], 3.07; in assay [12], 2.91. Also, the PBM binding z-score in assay [13] was determined as 1.35; in [14], 1.11; in assay [15], 0.9; in [16], 0.15; in [17], 0.424; in [18], 0.67. Besides, the PBM binding z-score turned out to be 0.681 in assay [19] and 0.332 in [20].
Consider ATCGAAAGGTCGTGAGGCGAGTATACAGAAAGGC, for which the PBM binding z-score was 5.83 in [1]; 4.11 in assay [2]; 0.273 in [3]; 3.21 in [4]; 0.391 in assay [5]; 5.07 in assay [6]. Also, the PBM binding z-score in assay [7] worked out at 3.85; in assay [8], 4.18; in assay [9], 1.56; in assay [10] it was 2.61; in assay [11], 0.466; in assay [12] it was 1.91. For the same sequence, the PBM binding z-score is 1.82 in assay [13]; 1 in assay [14]; 1.5 in [15]; 2.96 in assay [16]; 0.0504 in assay [17]; 3.69 in assay [18]. Besides, the PBM binding z-score in [19] was 0.41; in assay [20], 4.1.
